Screens: PubChem BioAssay, Broad Institute
TRPM1 prom inh: MITF TRPM1 promoter inhibition in SK-MEL-5 cells; inhibition, % at 12.5 µM; 330,000 compounds, 0.83% hits; SK-MEL-5 TRPM1 promoter luciferase, 24 h;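 active = mean inhibition across replicates of 60% or more, whatever share of single replicates reaches that level; inconclusive = some that reach 60%, reason not given; inactive = mean inhibition across replicates below 60%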
esBAF inh: blocks esBAF chromatin remodeling in mouse ES cells | AID 602393 | 350,000 compounds, 2% hits | Bmi1-luciferase knock-in reporter, 24 h; 100% = twice the neutral-well signal | reporter increase, % at 12.5 µM; in the data active = activation above about 40%; inconclusive = no clear call, values can overlap the other calls;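 note: 0% = median of the plate's neutral control wells and 100% = double that signal; a rise in the Bmi1 reporter signal indicates esBAF inhibition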
C2C12 statin: suppression of simvastatin myotoxicity; rescue of ATP level, % at 7.49 µM; C2C12 myotubes + simvastatin, ATP luminescence, 48 h; scaled: DMSO 0, geranylgeraniol control 100; 330,000 compounds, 0.78% hits;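 active = mean ATP rescue above about 67%, or every replicate alone reaching that limit, limit read from the data, passing the limit was not always enough; inconclusive = no clear call, values can overlap the other calls; inactive = mean under the limit and some replicate under it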;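 note: myotubes were challenged with 10 µM simvastatin during compound exposure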
Wnt act: activators of Wnt/beta-catenin signaling. AID 743398. activation, % at 9.35 µM. 300,000 compounds, 1.2% hits. Wnt/beta-catenin reporter cell assay, activator, plate reader; in the data active = activation above about 30%, passing the limit was not always enough; inconclusive = no clear call, values can overlap the other calls;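 note: 0% = neutral control wells and 100% = positive control wells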
MITF TRPM1 HTS: increases MITF-driven TRPM1 promoter luciferase signal; SK-MEL-5 TRPM1-promoter luciferase, 24 h; % of positive control, neutral wells = 0; activation, % at 12.5 µM; 300,000 compounds, 0.75% hits;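 active = mean activation of at least 80% with every replicate also reaching 80%; inconclusive = mean reaches 80% but some replicate falls short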;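 note: 0% = neutral control wells and 100% = parthenolide positive control wells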
EBV LMP1 NFkB: reduces LMP1-driven NF-kappaB luciferase signal. LMP1-induced NF-kappaB luciferase reporter cells, luminescence. inhibition, % at 12.5 µM. 350,000 compounds, 0.69% hits. AID 504558; in the data active = inhibition above about 41%; inconclusive = no clear call, values can overlap the other calls;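 note: 0% = neutral control wells and 100% = reference inhibitor control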
Starred values were filed as active, the others as inactive; i = inactive; ? = inconclusive; . = no result given. Sampled rows, rich in hits. Any-hit rate of the full collection: about 4%.

SMILES | TRPM1 prom inh | esBAF inh | C2C12 statin | Wnt act | MITF TRPM1 HTS | EBV LMP1 NFkB
CC(=O)c1cccc(NC(=O)COC(=O)CC2CC3CCC2C3)c1 (configuration not stated) | 2 | -9 | 14 | -1 | -2 | 4
COC(=O)c1c(NC(=O)CCCC(=O)O)sc(C)c1C | 6 | -8 | . | -1 | -5 | 1
CC(=C/c1ccccc1)/C=N/n1c(-c2ccncc2)n[nH]c1=S | -30 | . | . | -3 | 30 | 56*
O=C(N=Nc1c(O)n(Cc2ccccc2)c2ccccc12)c1ccc(O)cc1 | -148 | . | . | . | 150* | 1
O=C(c1ccc(Cl)cc1)c1ccc(CN2C(=O)c3ccccc3C2=O)o1 | 0 | -7 | -2 | -1 | 2 | -2
CCCc1nnc(NC(=O)c2nc(S(=O)(=O)Cc3cccc(C)c3)ncc2Cl)s1 | 78* | 7 | -107 | -17 | -79 | 9
Cc1ccc(CCC(=O)Nc2ccccc2F)s1 | -57 | 38 | 3 | 62* | 61 | -22
Oc1ccc2ccccc2c1CN1CCCC1 | 24 | 1 | 10 | -2 | -24 | -1
COC(=O)c1cc(-c2ccc(OC)c(OC)c2)on1 | -1 | -1 | 4 | -6 | 3 | -4
O=C(Nc1nnc(-c2ccccc2Cl)s1)c1ccccc1F | -75 | 51* | 3 | 27 | 78 | -6
c1ccc(CNc2nc(NCC3CC3)nc3cc(-c4ccccc4)sc23)cc1 | . | 37 | -11 | -13 | . | .
COc1ccc(NS(=O)(=O)c2cc(NC(=O)c3ccc(C)s3)ccc2N2CCOCC2)cc1 | 13 | 1 | 0 | 4 | -13 | -9
O=C(O)C1C2CCCCC2=C2CCCCC2C1C(=O)Nc1nccs1 (configuration not stated) | 2 | . | . | -1 | -5 | 1
CCCCCc1ccc2cc(C#N)ccc2n1 | . | 48* | -14 | 1 | . | .
Cc1cc2ccccc2nc1SCC(=O)N1c2ccccc2CC1C (configuration not stated) | -2 | . | . | . | 5 | 3
COc1ccc(Cc2nc(-c3ccc(Br)o3)no2)cc1OC | -20 | 49* | 34 | 12 | 21 | -14
CCCC#Cc1ccc([C@@H]2[C@@H](C#N)N(C(=O)CN3CCOCC3)[C@H]2CO)cc1 | . | 4 | 8 | . | . | .
CCN1CCN(c2ccc(Nc3ccnc4ccccc34)cc2)CC1 | 64* | -5 | 2 | -10 | -63 | -6
COc1ccc(-c2ccc3c(c2)S(=O)(=O)c2cccc(C(=O)NCCOc4ccccc4)c2C3=O)cc1OC | 30 | -3 | -4 | . | -27 | -4
CC(Oc1cccc(Cl)c1)C(=O)Nc1nc(-c2ccccn2)cs1 (configuration not stated) | 64* | -4 | -64 | -6 | -62 | 5
O=C(CSC1=NCCN1)Nc1cccc([N+](=O)[O-])c1 | 36 | -4 | 34 | 41* | -37 | -47
S=C1SCN(Cc2ccccc2)CN1Cc1ccco1 | . | -4 | -6 | -1 | . | 42*
O=C(COc1cccc2ccccc12)NNC(=O)CSCCO | 12 | . | . | -1 | -10 | 2
CCOC(=O)c1cccc(NC(=O)c2cc3ccccc3o2)c1 | -24 | 46* | -6 | 7 | . | -12
CCN(CC)S(=O)(=O)c1ccc(O)c(NC(=O)COc2ccc(S(=O)(=O)N3CCOCC3)cc2)c1 | -1 | -5 | 4 | 44* | 5 | -4
SMILES | TRPM1 prom inh | esBAF inh | C2C12 statin | Wnt act | MITF TRPM1 HTS | EBV LMP1 NFkB
COc1ccc(OC)c(NC(=O)CCNC(=O)Cn2ccc3ccccc3c2=O)c1 | 13 | -1 | 7 | -6 | -13 | -3
C/C(=N\NC(=O)C1COc2ccccc2O1)c1ccccn1 (configuration not stated) | 83* | 2 | 0 | . | -82 | 11
OCCN(Cc1ccccc1)Cc1ccc(C(F)(F)F)cc1 | 6 | 0 | 6 | . | -1 | -1
Cc1cc(C(=O)COC(=O)c2ccc(Br)o2)c(C)n1C | -100 | 45* | -4 | 17 | 111* | -10
Cc1cccc2c(N)c3c(nc12)CCCC3 (tested in a mixture with another compound) | 4 | 4 | 7 | 1 | -4 | -4
C#CC(=O)N(c1cc(OC)ccc1OC)C(C(=O)NC1CCCC1)c1cccs1 (configuration not stated) | . | -50 | i | . | -104 | 73*
Cc1nc2cc(NS(=O)(=O)c3ccccc3)ccc2n1C | 10 | -3 | -1 | -1 | -9 | -6
N/C(=N\OC(=O)c1ccco1)c1ccc(Cl)cc1 | -56 | ? | -4 | 65* | 56 | -41
N/C(=N\c1nc2ccccc2o1)NC(=O)c1ccc(Cl)cc1 | -2 | 5 | -35 | . | 1 | -13
COC(OC)C1(C)C(C#N)=C(N)Oc2c1c(=O)oc1ccccc21 (configuration not stated) | 2 | 5 | 2 | 0 | 0 | -4
Cc1ccc2cc(NC(=O)c3ccccc3)ccc2n1 | -39 | 3 | -30 | 40* | 49 | 4
O=S(=O)(NC1CCN(Cc2ccccc2)CC1)c1ccc(F)c(F)c1 | . | -6 | -57 | -3 | . | 2
O=C(Nc1ccc(N2CCOCC2)c(Cl)c1)c1ccc(Br)o1 | -94 | 60* | -65 | 53* | 106* | -24
COc1ccc(CNc2oc(-c3cccc4ccccc34)nc2C#N)cc1 | 3 | -9 | -12 | -1 | -3 | -5
Cc1nn(Cc2ccccc2Cl)c(Cl)c1C(=O)NCCc1ccccc1 | -48 | 5 | -45 | 47* | 60 | -31
COc1c(Cl)cnn(-c2ccc(C)cc2)c1=O | -7 | 7 | 19 | 4 | 10 | 4
O=C(c1ccc(Br)s1)N1CCN(S(=O)(=O)c2ccccc2)CC1 | -7 | . | . | 1 | 6 | -3
Cc1nn2c(-c3cccc(NC(=O)c4ccco4)c3)nnc2c2ccccc12 | 18 | 11 | -13 | -2 | . | 31
COc1ccc(-c2cc(C(=O)N3CCCCCC3)no2)cc1OC | -113 | 71* | 6 | 17 | . | -29
COc1ccc2c(C(=O)c3ccc(C)cc3)n(Cc3ccc(C(N)=O)cc3)[n+]([O-])c2c1 | -46 | 101* | 16 | ? | 46 | -47
CCC1CCCCN1S(=O)(=O)c1ccc(NC(=O)C2CC(=O)N(C(C)(C)C)C2)cc1 (configuration not stated) | -45 | 30 | -18 | 33* | 48 | 1
